Here are results for 8 compounds from PubChem BioAssay (NCI).

Each structure is given as a SMILES string. Compounds without any hit were thinned out: in the full panel of roughly 83,000, 20% have a hit.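 Single-dose data. Exposure time 48 hours. Values below 10 considered active.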 Unmarked numbers belong to inactive results. Active and inactive are the calls of the source.

What all share (experiment): NCI-60 one-dose screen, 48 h (100 = growth as untreated, 0 = no growth, -100 = all killed)
The subject of one test is HCT-15 colon. The conditions noted are these: 10 µM unless noted.
For another test, the system named is HT29 colon. To be noted: 10 µM unless noted.
The subject of another test is SNB-75 CNS. The conditions noted are these: 10 µM unless noted.
For a further test, the system named is SNB-19 CNS. To be noted: 10 µM unless noted.
A further test has as its system U251 CNS. To be noted: 10 µM unless noted.
The next test concerns PC-3 prostate. The conditions noted are these: 10 µM unless noted.
Another test concerns SK-MEL-5 melanoma. The conditions noted are these: 10 µM unless noted.
A further test relates to UACC-62 melanoma. To be noted: 10 µM unless noted.
For a further test, the system named is LOX IMVI melanoma. The conditions noted are these: 10 µM unless noted.
The next test has as its system SK-MEL-28 melanoma. To be noted: 10 µM unless noted.
A further test relates to SK-MEL-2 melanoma. To be noted: 10 µM.
The subject of the next test is EKVX NSCLC. To be noted: 10 µM unless noted.
The test system of a further test is SN12C renal. The conditions noted are these: 10 µM unless noted.
For the next test, the system named is UO-31 renal. The conditions noted are these: 10 µM unless noted.
For another test, the system named is TK-10 renal. The conditions noted are these: 10 µM unless noted.
Another test has as its system ACHN renal. To be noted: 10 µM unless noted.
For another test, the system named is CAKI-1 renal. The conditions noted are these: 10 µM unless noted.
Another test has as its system A498 renal. To be noted: 10 µM unless noted.
The next test relates to CCRF-CEM leukemia. The conditions noted are these: 10 µM unless noted.
Another test has as its system MOLT-4 leukemia. The conditions noted are these: 10 µM unless noted.

For the compound `CCN(CC)CCCC(C)Nc1cc(-c2ccc(C(F)(F)F)cc2)c(C#N)c2nc3ccccc3n12` (stereo not drawn), the growth was 3.48% (active) in the test on HCT-15 colon; -2.76% (active) in the test with HT29 colon; -56.1% (active) in the test with SNB-75 CNS; 34.9% in the test on SNB-19 CNS; 3.09% (active) with U251 CNS; 22.1% in the test with PC-3 prostate. Besides, the growth was -89.9% (active) with SK-MEL-5 melanoma; -67.3% (active) with UACC-62 melanoma; -80.6% (active) in the test on LOX IMVI melanoma; -64.7% (active) in the test with SK-MEL-28 melanoma; 79.3% in the test on SK-MEL-2 melanoma; 35.6% with EKVX NSCLC. Besides, the growth in the test on SN12C renal is -30.3% (active); in the test on UO-31 renal, -76.5% (active); with TK-10 renal it was 68.2%; with ACHN renal, -65.2% (active); in the test on CAKI-1 renal it was 52.2%; in the test with A498 renal, 87.5%. The growth in the test with CCRF-CEM leukemia was -7.3% (active); in the test on MOLT-4 leukemia, -28.2% (active).

`OCCNC(=S)Nc1ccc(-c2nc(N3C[C@H]4CC[C@@H](C3)O4)c3cccn3n2)cc1`: the growth was 13% in the test on HCT-15 colon; 20.1% in the test on HT29 colon; -30.4% (active) in the test on SNB-75 CNS; 0.975% (active) in the test with SNB-19 CNS; 7.99% (active) in the test with U251 CNS; 9.91% (active) in the test with PC-3 prostate. Moreover, the growth in the test with SK-MEL-5 melanoma is -34.8% (active); with UACC-62 melanoma, -36.5% (active); with LOX IMVI melanoma it was 1.79% (active); in the test with SK-MEL-28 melanoma, -5.35% (active); in the test with SK-MEL-2 melanoma, -21.5% (active); in the test on EKVX NSCLC, 1.72% (active). For the same compound, the growth in the test with SN12C renal is 2.32% (active); in the test on UO-31 renal, -13.8% (active); in the test with TK-10 renal it was -28.2% (active); with ACHN renal it was 6.16% (active); in the test on CAKI-1 renal it was 6.32% (active); in the test on A498 renal it was -37.5% (active). Besides, the growth in the test with CCRF-CEM leukemia is 18.9%; with MOLT-4 leukemia, 16.7%.

With `COC(=O)[C@]12CC[C@@H](C)[C@H](C)[C@@H]1C1=CC[C@@H]3[C@@]4(C)C(c5cnco5)=C[C@@](C)(CO)C4=CC[C@@]3(C)[C@]1(C)CC2`, the growth in the test with HCT-15 colon is 29.8%; with HT29 colon, 26.6%; with SNB-75 CNS it was 77.1%; in the test with SNB-19 CNS it was 65.7%; in the test on U251 CNS it was 61.8%; in the test on PC-3 prostate, 12.6%. The growth with SK-MEL-5 melanoma is 47.2%; in the test with UACC-62 melanoma, 65.3%; in the test with LOX IMVI melanoma, 67.7%; in the test on SK-MEL-28 melanoma, 66.7%; with SK-MEL-2 melanoma it was 42.3%; in the test on EKVX NSCLC, 41.2%. Besides, the growth with SN12C renal was 55.9%; with UO-31 renal, 44.1%; with TK-10 renal it was 69.6%; in the test on ACHN renal, 25.4%; in the test on CAKI-1 renal, 34%; in the test with CCRF-CEM leukemia, 35.5%. For the same compound, the growth with MOLT-4 leukemia was 10.1%.

For the compound `COc1ccc(-n2c(=O)c3ccccc3n(Cc3ccc(C(=O)NO)cc3)c2=O)cc1`, the growth in the test with HCT-15 colon is 61.3%; with HT29 colon it was 29.6%; in the test on SNB-75 CNS, 11%; with SNB-19 CNS, 18.1%; in the test on U251 CNS, -40.2% (active); with PC-3 prostate, -24.6% (active). Moreover, the growth was 6.91% (active) in the test with SK-MEL-5 melanoma; -30.8% (active) with UACC-62 melanoma; -71.5% (active) in the test with LOX IMVI melanoma; -17.4% (active) with SK-MEL-28 melanoma; 14.2% in the test with SK-MEL-2 melanoma; 16.7% in the test on EKVX NSCLC. Moreover, the growth was 33.6% in the test with SN12C renal; 55% in the test on UO-31 renal; 19.6% in the test on TK-10 renal; 50.3% in the test with ACHN renal; 64.9% in the test on CAKI-1 renal; -2.54% (active) in the test on A498 renal. Also, the growth in the test on CCRF-CEM leukemia is 3.15% (active); in the test on MOLT-4 leukemia, -10.1% (active).

As for `COC(=O)CC[C@@H](C)[C@H]1CC[C@H]2C3CC[C@@H]4C[C@@H]5CC[C@]4(C)[C@@]3(O5)[C@H](Br)[C@@H](Br)[C@]12C` (stereo partly drawn), the growth in the test on HCT-15 colon was 97.3%; in the test with HT29 colon it was 81.6%; with SNB-75 CNS it was 84.3%; in the test on SNB-19 CNS, 106%; in the test with U251 CNS, 88.6%; in the test on PC-3 prostate, 77.9%. Also, the growth in the test on SK-MEL-5 melanoma is 99.3%; with UACC-62 melanoma, 86.3%; with LOX IMVI melanoma it was 97.1%; with SK-MEL-28 melanoma, 105%; in the test on SK-MEL-2 melanoma, 93%; with EKVX NSCLC, 84.8%. Besides, the growth is 98.1% with SN12C renal; 93.7% in the test with UO-31 renal; 97.7% in the test on TK-10 renal; 96.8% with ACHN renal; 80.3% in the test with CAKI-1 renal; 95.6% in the test with CCRF-CEM leukemia. In the test on MOLT-4 leukemia, the growth is 76%.

On to `O=C1/C(=C\c2cccc(OCCCCCOc3ccc(Cl)cc3)c2)N=C2SCCCN12`, for which the growth is 57.7% with HCT-15 colon; 67.4% with HT29 colon; 71.3% in the test with SNB-75 CNS; 75% in the test on SNB-19 CNS; 74.1% with U251 CNS; 28.8% with PC-3 prostate. The growth in the test on SK-MEL-5 melanoma was -6.82% (active); in the test on UACC-62 melanoma it was 56.6%; in the test with LOX IMVI melanoma it was 67.1%; in the test with SK-MEL-28 melanoma, 58.7%; in the test with SK-MEL-2 melanoma, 41.2%; in the test with EKVX NSCLC it was 37.2%. For the same compound, the growth in the test on SN12C renal was 77.6%; with UO-31 renal, 39.4%; in the test on TK-10 renal it was 56.7%; in the test with ACHN renal, 49.3%; with CAKI-1 renal, 52.7%; in the test on A498 renal, 39.6%. Further, the growth with CCRF-CEM leukemia is 55.9%; in the test with MOLT-4 leukemia, 36.7%.

With `N#Cc1c(C(F)(F)F)cc(Nc2ccc3nc(NCCN4CCCC4)oc3c2)n2c1nc1ccccc12`, the growth in the test with HCT-15 colon is 56.6%; with HT29 colon, 5.45% (active); in the test on SNB-75 CNS it was 82.6%; in the test with SNB-19 CNS, 85.2%; with U251 CNS, 89%; in the test with PC-3 prostate, 52.1%. Besides, the growth with SK-MEL-5 melanoma was 69.8%; in the test with UACC-62 melanoma it was 78.1%; with LOX IMVI melanoma, 62.3%; in the test with SK-MEL-28 melanoma, 72.8%; with SK-MEL-2 melanoma, 83.8%; in the test on EKVX NSCLC it was 73.6%. Moreover, the growth with SN12C renal was 55.6%; with UO-31 renal it was 66.6%; in the test on TK-10 renal it was 79.5%; in the test on ACHN renal it was 83%; in the test with CAKI-1 renal it was 74.1%; in the test with A498 renal it was 52.8%. Besides, the growth in the test on CCRF-CEM leukemia was 11%; with MOLT-4 leukemia it was 56.7%.

With `C=C1[C@@H](O)C[C@H]2C(C)(C)C[C@H](Cl)C[C@]2(C)[C@H]1C[C@H](O)[C@H]1CC(=O)NC1=O`, the growth in the test with HCT-15 colon is -13.7% (active); in the test with HT29 colon, -23.6% (active); with SNB-75 CNS it was -37.2% (active); in the test on SNB-19 CNS, -20.7% (active); in the test on U251 CNS it was -16.8% (active); in the test on PC-3 prostate, -19% (active). For the same compound, the growth is -70.1% (active) in the test on SK-MEL-5 melanoma; -72.4% (active) with UACC-62 melanoma; -71.9% (active) in the test on LOX IMVI melanoma; -26.1% (active) with SK-MEL-28 melanoma; -70.4% (active) with SK-MEL-2 melanoma; -25.1% (active) with EKVX NSCLC. In addition, the growth with SN12C renal is -28.9% (active); in the test on UO-31 renal, -26.1% (active); in the test with TK-10 renal it was -18.6% (active); in the test on ACHN renal, -26.2% (active); with CAKI-1 renal it was 1.87% (active); with A498 renal it was -76% (active). In addition, the growth is 0.532% (active) in the test with CCRF-CEM leukemia and -11.2% (active) in the test on MOLT-4 leukemia.
